# Screens deposited in PubChem BioAssay by National Center for Advancing Translational Sciences (NCATS).
# Shown are actives, neighbours in structure and some others; about 9.3% of the full set was active somewhere.
# NPC1 prom act: qHTS Assay for NPC1 Promoter Activators. Potency, µM (titrated, usually from 9.22 µM), usual class: activators. 320,000 tested, 2.4% active. Huh7 NPC1 promoter luciferase reporter, 24 h; note: nearly all actives have a fitted effect of over 60% in size
#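 Compounds in DMSO were transferred onto Huh7 NPC1-luciferase reporter cells pre-incubated 2 h; after 24 h at 37 °C, Amplite reagent was dispensed and luminescence recorded 10 min later.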
# ELG1 DNA repair: qHTS screen for small molecules that inhibit ELG1-dependent DNA repair in human embryonic kidney (HEK293T) cells expressing luciferase-tagged ELG1 | HEK293T ELG1-luciferase reporter, luminescence, 16 h; DNA damage induced by 5-fluorouridine | Potency, µM (doses to about 46.1 µM), most hits filed as inhibitors | 330,000 tested, 2.3% active | AID 504467, 2011; note: nearly all actives have a fitted effect of over 55% in size
#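 5-Fluorouridine DNA damage + compound/DMSO, 2,000 cells/well, 16 h, 37 °C/5% CO2. ONE-Glo, 30 min RT, luminescence. Readout = decrease in reporter signal.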
# ELG1 genotox: qHTS screen for small molecules that induce genotoxicity in human embryonic kidney (HEK293T) cells expressing luciferase-tagged ELG1. HEK293T ELG1-luciferase reporter, luminescence, 16 h. 330,000 tested, 1.3% active. Potency, µM (highest dose often 46 µM), actives largely listed as activators; note: nearly all actives have a fitted effect of over 60% in size
#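 Genotoxicity was scored as increased ELG1-luciferase reporter signal, measured by ONE-Glo luminescence (30 min, room temperature). Compound or vehicle exposure of the HEK293T reporter cells lasted 16 hr at 37°C.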
# FLuc modulator: qHTS profiling assay for firefly luciferase inhibitor/activator using purifed enzyme and Km concentrations of substrates (counterscreen for miR-21 project). Luciferin 4-monooxygenase (Photinus pyralis), P08659. purified FLuc, Km substrates, luminescence inhibition. Potency, µM (titrated, usually from 57.5 µM), most hits filed as inhibitors. 360,000 tested, 6.9% active; note: nearly all actives have a fitted effect of over 55% in size
# Target sequence (P08659 whole entry, looked up): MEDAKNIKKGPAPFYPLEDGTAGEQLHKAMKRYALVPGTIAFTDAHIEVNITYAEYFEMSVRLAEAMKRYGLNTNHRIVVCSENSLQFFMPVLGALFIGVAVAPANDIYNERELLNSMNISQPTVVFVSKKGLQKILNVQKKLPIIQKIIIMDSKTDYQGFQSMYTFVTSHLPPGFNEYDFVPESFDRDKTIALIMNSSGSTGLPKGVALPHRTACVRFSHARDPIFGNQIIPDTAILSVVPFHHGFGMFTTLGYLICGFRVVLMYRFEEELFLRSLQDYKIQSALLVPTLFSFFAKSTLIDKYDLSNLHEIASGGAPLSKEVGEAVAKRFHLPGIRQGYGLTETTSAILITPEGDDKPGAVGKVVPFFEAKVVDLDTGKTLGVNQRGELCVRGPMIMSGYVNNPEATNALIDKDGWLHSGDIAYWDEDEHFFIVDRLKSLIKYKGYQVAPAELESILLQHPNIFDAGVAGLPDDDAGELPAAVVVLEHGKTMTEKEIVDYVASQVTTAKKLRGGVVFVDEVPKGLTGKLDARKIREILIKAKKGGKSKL
#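 Purified P. pyralis luciferase, 10 nM final, with Km-level 10 uM D-luciferin and 10 uM ATP in 50 mM Tris acetate pH 7.5, 10 mM Mg acetate, 0.01% Tween-20, 0.05% BSA; 6-point qHTS titration about 60 µM downward; luminescence read.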
# Rab9 promoter act: qHTS Assay for Rab9 Promoter Activators | Huh7 Rab9 promoter-luciferase reporter, luminescence, 24 h | 320,000 tested, 2.8% active | Potency, µM (titrated, usually from 9.22 µM), usual class: activators | AID 485297, 2010; note: nearly all actives have a fitted effect of over 60% in size
#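 Luminescence from Amplite-detected luciferase (10 minutes, ambient) reports Rab9 promoter activation. Before that, stable Rab9-luciferase Huh7 cells (1500/well, reduced-serum OP-MEM I plus 10% FBS) were exposed to compound for 24 hours at 37C.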
# SMN2 splice enh: qHTS Assay for Enhancers of SMN2 Splice Variant Expression | HEK293 SMN2-luciferase splicing reporter, luminescence, 30-36 h | Potency, µM (highest dose often 46.1 µM), actives largely listed as activators | 210,000 tested, 2.8% active; note: nearly all actives have a fitted effect of over 55% in size
#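 HEK293 cells carry an SMN2 minigene-luciferase reporter in which exon 7 inclusion puts luciferase in frame. Cells were seeded at 2000 cells/well, attached for 10-12 hours, then exposed to compounds for 30-36 hours at 37C before ONE-Glo luminescence.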
# Numbers stand for hits; - = inactive; ? = inconclusive; . = not tested or not shown; [ ] = dose if it differs, or a comment. Calls come from the whole dose curve; as a rule, active = well fitted curve in the direction sought with a large enough effect; inconclusive = small, poorly fitted or top-dose-only effect, or another doubt; inactive = no such curve, though single readings can be large; an effect the other way counts as inactive or inconclusive.
SMILES,NPC1 prom act,ELG1 DNA repair,ELG1 genotox,FLuc modulator,Rab9 promoter act,SMN2 splice enh
O=C(c1ccc(Cl)c(S(=O)(=O)N2CCCCCC2)c1)N1CCCCC1,-,-,-,-,-,.
CCCn1c(C)cc(/C=C(\C#N)C(=O)OCC(=O)Nc2cccc(S(N)(=O)=O)c2)c1C,-,?,-,3.8µM,-,.
Clc1ccccc1CSc1cc2c(nn1)-c1ccccc1CC2,?,?,?,5.4µM,2.5µM,20µM
Cc1ccc(S(=O)(=O)c2cc3c(=O)n4ccccc4nc3n(C)c2=N)cc1,-,-,-,-,-,-
Cc1cc(=O)n2[nH]c(-c3ccc(C(C)(C)C)cc3)cc2n1,-,?,-,11µM,-,-
CCOC(=O)c1c(C)oc2cc(Cl)c(O)c(CN(C)C)c12,-,?,?,15µM,-,.
CC(C)(C)OC(=O)C[C@@H]1C/C=C\C[C@H](CC(=O)N[C@H](CO)Cc2ccccc2)C(=O)N[C@@H](Cc2c[nH]c3ccccc23)COC1=O,.,-,-,.,.,.
COc1ccc(OC)c(NS(=O)(=O)c2ccc(-n3cccn3)cc2)c1,.,.,.,-,.,.
O=C(Nc1ccncc1)c1cc2ccccc2cc1O,2µM,?,?,1.7µM,1.4µM,.
CC(C)(C)CC(=O)O/N=C(\N)c1ccccn1,0.562µM,?,2.59µM,4.78µM,0.631µM,7.08µM
CCOC(=O)/C(C#N)=C/Nc1ccsc1C(=O)OC,-,-,-,-,-,.
NCCNc1ccc2nnnn2n1,-,-,-,-,-,-
Cc1ccc(-n2nc(-c3ccc(N)cc3)cc2N)cc1,?,?,?,19µM,?,11.2µM
Nc1ccc(NC(=O)c2cccs2)cc1,-,?,-,-,-,.
CC(=O)c1cc(C#N)c(SCc2ccccc2C#N)nc1C,-,-,-,15µM,-,-
COc1ccc(NC(=O)/C=C/c2ccco2)cn1,3.2µM,?,?,21µM,4µM,13µM
Cc1ccc(-c2nn(C)c(=O)c3ccccc23)cc1S(=O)(=O)NCCN1CCOCC1,-,-,-,-,-,-
CCCN1CCC(=O)N([C@H](CSc2ccc(C)cc2)Cc2ccccc2)CC1,-,-,-,-,-,.
CCOc1cc(C2C(C#N)=C(N)OC(C)=C2C(C)=O)c(Br)c(Br)c1OC(C)C (stereo unspecified),-,-,?,-,-,-
CCCn1nnc(NC(=O)c2ccc(Cl)cc2Cl)n1,3.2µM,?,9.2µM,19µM,3.2µM,-
O=C(NC(=S)Nc1cccc2c(O)cccc12)c1ccco1,-,-,-,21µM,-,.
O=C(Nc1ccc(CN2CCCCC2)cc1)c1sc2ccccc2c1Cl,-,?,-,13µM,-,.
CC(C)CC(=O)Nc1nnc(S(=O)(=O)N(CC(C)C)c2ccccc2)s1,.,.,.,0.85µM,.,.
N#CCSc1ccc(-c2nc3ccccc3[nH]2)cn1,?,?,?,12µM,?,?
CCN(CC)c1ccc(/C=N/NC(=O)c2cccc(S(=O)(=O)Nc3ccccc3OC)c2)c(O)c1,-,-,-,-,-,-
SMILES,NPC1 prom act,ELG1 DNA repair,ELG1 genotox,FLuc modulator,Rab9 promoter act,SMN2 splice enh
COc1ccc(S(=O)(=O)N/N=C(/C)c2ccco2)cc1,?,?,?,17µM,2.5µM,.
Cc1ccc(C(=O)Nc2nnc(CC(=O)N/N=C/c3ccc(O)c(O)c3)s2)cc1,-,?,-,4.78µM,-,.
COc1ccc2oc(C(=O)c3ccccc3)c(N)c2c1,2µM,?,?,3µM,2µM,11µM
COC(=O)c1[nH]c2cccc(OC)c2c1NC(=O)CN1CCN(c2cccc(OC)c2)C(C)C1 (stereo unspecified),-,13µM,-,-,-,-
CCC(=O)N1CCCN(S(=O)(=O)c2ccc(C)cc2)C1c1ccc(OC)cc1 (stereo unspecified),-,-,-,-,-,.
CCOC(=O)c1c(C)[nH]c(C(=O)NNC(=O)c2ccccc2)c1C,0.56µM,?,?,6.7µM,1.8µM,11µM
COc1ccc(-n2c(C)c(C)c3c(N)ncnc32)cc1,-,10µM,-,-,-,.
Cc1cnc(NC(=O)c2cncc(Br)c2)s1,2.2µM,?,?,8.5µM,1.3µM,.
COc1cccc(CNC(=O)Cn2c(=O)oc3cc(S(=O)(=O)N4CCCCCC4)ccc32)c1,.,.,.,-,.,.
COC(=O)Cc1c(C)nc2nc(-c3cccnc3)[nH]n2c1=O,-,-,-,?,-,-
CC1CCCC(NC(=O)c2ccc3c(c2)OCCO3)C1C (stereo unspecified),4µM,?,?,13µM,1.6µM,.
COc1cccc(/C=C/C(=O)OCC(=O)NCc2ccc3c(c2)OCO3)c1,.,-,-,.,.,.
COCCNC(=O)c1ccc(CS(=O)(=O)c2ccccc2OC)o1,-,-,-,-,-,.
O=C(NCCc1ccccc1)c1noc2c1CCc1ccccc1-2,-,?,-,-,?,-
C#CCSc1nccc(-c2nn(-c3ccc(C)cc3)ccc2=O)n1,-,9.2µM,-,-,-,?
CC(=O)c1cccc(NC(=O)c2ccco2)c1,-,-,-,-,-,-
CC(C)[C@@H](CO)NC(=O)c1ccc2c3n(nc2c1)-c1ccccc1CO3,0.5µM,?,?,1.7µM,?,.
COc1ccccc1NC(=O)CSC1=Nc2ccccc2C2=NC(Cc3ccccc3)C(=O)N12 (stereo unspecified),.,.,.,-,.,.
Oc1ccc(/C=N/Nc2nc(-c3cccnc3)nc3ccccc23)c(O)c1,-,16µM,-,4.8µM,-,.
CC(=O)c1ccc([N+](=O)[O-])cc1,-,-,-,-,-,-
CCC(C)(C)C1CCC2(CC1)NC(=O)N(CC(=O)N(C)Cc1ccc3c(c1)OCCO3)C2=O (stereo unspecified),-,11.6µM,-,-,-,.
O=C(NCC1CCCO1)c1cc(-c2ccccc2)nc2ccc(Br)cc12 (stereo unspecified),-,-,-,2.4µM,-,.
COc1cccc(-c2cc(C(=O)NCc3cccs3)no2)c1,3.2µM,?,23µM,4.8µM,3.2µM,.
CC1CN(Cc2cc(=O)[nH]c(C3CC3)n2)CC(C)O1 (stereo unspecified),-,-,-,-,-,-
COc1cccc(/C=N/Nc2ncccc2[N+](=O)[O-])c1OC,?,?,0.291µM,0.301µM,-,.
